About 13,000 (27%) of roughly 48,000 compounds showed an effect of 50% or more. This is one part of the list.
test system: Wolbachia pipientis; test: Anti-Wolbachia Cell-Based Screen; format: functional; design: scale not given: in the data most compounds retested in dose-response had high values; conditions: 5 µM

Compound	Percent Effect [%]
CC(=O)N1CCC(NC[C@H]2Cn3c(-c4ccccc4)cnc3CO2)CC1	-3.853
CCC(NC1CSCCSC1)c1ccc(S(C)(=O)=O)cc1 (stereo not drawn)	107.2
Cc1ccc(S(N)(=O)=O)cc1C(=O)NC1CCCN(C)C1 (stereo not drawn)	108
CC(C)N1CCCC(CNC(=O)Cc2csc(-c3cccnc3)n2)C1 (stereo not drawn)	3.537
COCC(c1cccc(C(F)(F)F)c1)N(C)C(=O)c1cc(C)no1 (stereo not drawn)	-19.18
Cc1ccccc1C1(CNC(=O)NC(C)c2nncn2C)CC1 (stereo not drawn)	118.5
CCOC(C)C(=O)Nc1ccc(Sc2nncn2C)c(Cl)c1 (stereo not drawn)	-6.719
CC1CN(C(=O)CN(Cc2ccco2)Cc2cccs2)CCO1 (stereo not drawn)	127.8
COc1ccc(C2CC(=O)NCc3nc4ccccn4c32)cn1 (stereo not drawn)	-7.087
CNC(=O)CCNC(=O)Nc1cccc(Cl)c1SC(F)F	-9.606
CCN1CCN(C[C@@H]2CN(c3ncc(Cl)cc3F)C[C@@H]2CO)CC1	3.895
O=C(NCc1ccccc1)N1CCC(Oc2ncccc2Cl)CC1	6.296
COC(=O)c1ccc(NC(=O)NC2CCc3[nH]ncc3C2)cc1 (stereo not drawn)	-3.404
CCSCCC(C)N(C)C(=O)c1cc(C)no1 (stereo not drawn)	-5.306
CCSCc1ccnc(NC(=O)C2CCCO2)c1 (stereo not drawn)	2.987
CSCC(CCO)Nc1cccc(C(F)(F)F)n1 (stereo not drawn)	-4.466
Cn1cccc1C(=O)N1CCC2(CCCN2c2ncccn2)CC1.O=C(O)C(F)(F)F	1.069
COCCCN1C(=O)CC[C@H]2CN(c3nc4ccccc4s3)CC[C@H]21	-8.201
CCC(CNC(=O)c1ccco1)N1CCc2ccccc2C1 (stereo not drawn)	8.519
CN(C)[C@H]1CCCCN(Cc2cnc(NCc3ccccc3)nc2)C1	-3.217
Cc1ccc(NC2COC3(CCN(CC(C)C)CC3)C2)nn1.O=C(O)C(F)(F)F (stereo not drawn)	-1.394
CNc1cc2c(nn1)CCN(C(=O)c1cc(F)cc(F)c1)C2	8.008
Cc1cnccc1-n1nc(C(C)C)nc1CCc1cnccn1	-10.93
COc1ccc(S(=O)(=O)Nc2cccnc2-n2cncn2)c(C)c1	-3.562

Compound	Percent Effect [%]
CC(C)NC(=O)N1CCC2(CC1)C(=O)NCCN2Cc1ccccc1.O=C(O)C(F)(F)F	-27.1
O=C(O)[C@]12CCCN(Cc3nccs3)[C@@H]1CCN(c1cnccn1)C2	6.87
COc1ccccc1N1CC(NC(=O)c2cc(C(C)C)nn2C)CC1=O (stereo not drawn)	186.5
Nc1ncnc2nc(C3CCN(C(=O)Cc4ccccc4)C3)ccc12 (stereo not drawn)	78.69
Cc1cnn(CC2CCCCN2C(=O)c2ccc3[nH]cnc3c2)c1 (stereo not drawn)	112.2
Cc1ccccc1[C@@H]1CN(CCCS(=O)(=O)N(C)C)C[C@H]1C(=O)O	-19.2
CCOc1cccc(COC(=O)c2cc(Cl)ccn2)n1	-4.3
CCn1ncnc1C(C)NC(=O)C1CCN(C(=O)COC)CC1 (stereo not drawn)	0.6867
c1ccc(-c2noc(CNC3CCc4ncnn4C3)n2)nc1 (stereo not drawn)	0.9775
C=C(C)CN(c1cn[nH]c1)S(=O)(=O)c1cccc(C#N)c1	-12.41
O=S(=O)(c1ccccc1Cl)N1CCCC(c2ncc[nH]2)C1 (stereo not drawn)	-0.103
O=C(c1ccccc1)N1Cc2nccn2CC(Cn2ncccc2=O)C1 (stereo not drawn)	106.9
O=C(c1cccnc1O)N(Cc1cccs1)CC1CCCO1 (stereo not drawn)	-28.97
COC(=O)NCC(=O)N1CCC(Oc2cccc(C)c2)CC1	-5.707
Cc1ccc(-c2nc3c([nH]2)CCNC3C(=O)O)c2cccnc12 (stereo not drawn)	-6.719
Nc1ccc(CC2COc3ccccc3C2)cn1 (stereo not drawn)	18.77
CN(C)C(=O)C1CN(Cc2ccccn2)CCN(S(C)(=O)=O)C1 (stereo not drawn)	88.48
COc1ccc(S(=O)(=O)NC(=O)COC2CCCCC2)cc1C	99.33
CC(c1ccncn1)N(C)S(=O)(=O)NCc1ccccc1 (stereo not drawn)	110.9
Cn1cc(CN2CCc3ncnc(N4CCCC4)c3CC2)cn1	6.266
COc1cccc(OCc2cc(C(=O)N3CC(O)C3)n[nH]2)c1	-9.479
CCCc1nccn1-c1ccc(C(O)CN2CCOCC2)cc1 (stereo not drawn)	-2.856
CN(C)CCN(C)C(=O)c1cn(CC2CCCCC2)nn1	101.9
Cc1cc(C(=O)N2CCN(Cn3cc(Cl)cn3)CC2)c(C)o1	0.3754

Reference: ChEMBL document CHEMBL3988442, “University of Dundee, Small-Polar-MMV Screening Library” (2021)
